Most compounds without a hit are left out; they make up all but 8.1% or so of the library.
ELG1 DNA repair: qHTS screen for small molecules that inhibit ELG1-dependent DNA repair in human embryonic kidney (HEK293T) cells expressing luciferase-tagged ELG1; HEK293T ELG1-luciferase reporter, luminescence, 16 h; DNA damage induced by 5-fluorouridine; Potency, µM (top dose mostly 46.1 µM), for the others: top-dose activity change, negative = inhibition, usual class: inhibitors; 330,000 compounds, 2.3% hits; AID 504467, 2011; note: % is set by controls: 0 for no effect and ±100 for the full control effect; nearly all actives have a fitted effect of over 55% in size
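5-Fluorouridine DNA damage + compound/DMSO, 2,000 cells/well, 16 h, 37 °C/5% CO2. ONE-Glo, 30 min RT, luminescence. Readout = decrease in reporter signal.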
SW480 rerep: A quantitative high throughput screen for small molecules that induce DNA re-replication in SW480 colon adenocarcinoma cells; SW480 DNA re-replication, Hoechst DNA content imaging, 48 h; Potency, µM (titrated, usually from 46.1 µM), inactives show at the highest dose re-replication activation, most hits filed as activators; 340,000 compounds, 1.8% hits; AID 624297, 2012; note: % of control where 0% means no effect; nearly all actives have a fitted effect of over 55% in size
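Cells (250 per well) received 23 nL compound or DMSO by pin tool and were kept 48 hr at 37 C, 5% CO2. Nuclei were then stained with Hoechst for 40 min and scanned for DNA content.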
MCF10A rereplic: A quantitative high throughput screen for small molecules that induce DNA re-replication in MCF 10a normal breast cells; MCF 10A DNA re-replication, Hoechst nuclear intensity, 48 h; Potency, µM (top dose mostly 46.1 µM), inactives show top-dose activity, positive = re-replication, most hits filed as activators; 350,000 compounds, 2.9% hits; note: % of control where 0% means no effect; nearly all actives have a fitted effect of over 50% in size
KB-V1 MDR tox: qHTS assay for MDR1-selective chemotherapeutics: Primary screen using the drug-selected MDR subline cells KB-V1. Potency, µM (highest dose often 46.1 µM), most hits filed as cytotoxic. 400,000 compounds, 3.4% hits. KB-V1 MDR cells viability, CellTiter-Glo, 72 h. AID 1347076, 2019; note: % is set by controls: 0 for no effect and ±100 for the full control effect; nearly all actives have a fitted effect of over 60% in size
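Drug-selected KB-V1 cells, grown in DMEM lacking phenol red with 10% FBS, receive compound titrations; after three days at 37 degrees C, surviving cell ATP is quantified by CellTiter-Glo luminescence and responses normalized and curve-fitted.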
KB-3-1 cytotox: qHTS assay for MDR1-selective chemotherapeutics: Primary screen using the parental adenocarcinoma cell KB-3-1 | KB-3-1 viability, CellTiter-Glo ATP luminescence, 72 h | 400,000 compounds, 1.4% hits | Potency, µM (titrated, usually from 46.1 µM), most hits filed as cytotoxic; note: % is set by controls: 0 for no effect and ±100 for the full control effect; nearly all actives have a fitted effect of over 60% in size
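Using CellTiter-Glo luminescence, growth of non-resistant KB-3-1 adenocarcinoma cells is assessed 72 h after pin-tool compound addition at 37 °C. Normalized responses across the concentration series yield fitted curves.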
* marks the source's active call; other numbers are inactive results; i = inactive; ? = inconclusive; / = not tested or not shown. Calls come from the whole dose curve; as a rule, active = well fitted curve in the direction sought with a large enough effect; inconclusive = small, poorly fitted or top-dose-only effect, or another doubt; inactive = no such curve, though single readings can be large; an effect the other way counts as inactive or inconclusive. Potency is the fitted concentration of half-maximal effect.

SMILES | ELG1 DNA repair | SW480 rerep | MCF10A rereplic | KB-V1 MDR tox | KB-3-1 cytotox
N#C/C(=C\Nc1ccccn1)S(=O)(=O)c1ccc(Cl)cc1 | 0% | 2% | 6% | i | i
CCN(Cc1cc2cc(C)ccc2[nH]c1=O)C(=O)c1cccc(OC)c1 | ? | 6% | 11% | 9.2µM* | i
CCCCC(=O)NC(c1ccc(Cl)cc1)c1ccc2cccnc2c1O (stereo unspecified) | / | 1µM* | 12µM* | ? | i
Cc1ccc(OCCCCNC2CCCC(C)C2C)c(C)c1 (stereo unspecified) | ? | ? | ? | 21µM* | 23µM*
Oc1ccc(C=NNC(=S)Nc2cccnc2)nc1 | / | 13µM* | ? | 3.7µM* | i
CCCOc1ccc(-c2nc(C#N)c(N3CCN(C)CC3)o2)cc1 | -7% | 3% | -6% | i | i
Cc1cccc(NC(=O)CSc2nnc(-c3ccccc3C)o2)c1 | ? | -11% | 1% | ? | i
NS(=O)(=O)c1ccc(N/N=C/c2cn(-c3ccccc3)nc2-c2cccs2)cc1 | 0% | ? | 13µM* | ? | ?
CCOc1ccc(C(=O)c2oc3ccccc3c2NC(=O)c2cc(-c3ccc(Cl)cc3)on2)cc1 | / | / | / | ? | i
COc1cc(NC(=O)C2CC3CCC2C3)c(OC)cc1Cl (stereo unspecified) | / | 28% | ? | i | i
COc1ccc(C(=O)N2CCN(c3ccc(C)cc3)CC2)cc1OC | -18% | -4% | -1% | i | i
CCS(=O)(=O)c1ccc(N=Nc2ccc(O)c3ncccc23)c(OC)c1 | ? | 4.6µM* | ? | ? | 15µM*
O=C(CSc1nnc(-c2ccco2)n1Cc1ccccc1)c1ccccc1 | ? | 8% | 29% | i | i
CCOc1ccc(N2C(=O)CC(N)C2=O)cc1 (stereo unspecified) | 13% | ? | 18µM* | ? | i
N#CC1=C(c2ccccc2)/C(=C/c2ccccc2)OC1=O | ? | ? | 6.5µM* | ? | ?
COc1ccc(CCNC(=O)c2ccc(CS(=O)(=O)Cc3ccc(C)cc3)o2)cc1OC | / | / | / | ? | i
O=C(Cc1cccc2ccccc12)N/N=C/c1ccc(Sc2cccc3cccnc23)o1 | 16µM* | / | / | / | /
Cc1cn(CC(=O)NCC2CCCO2)c(=O)[nH]c1=O (stereo unspecified) | / | 1% | -7% | i | ?
Cn1ncc(Cl)c1C(=O)Nc1nnc(C2CC2)s1 | 28% | -11% | -3% | ? | i
COc1ccc(C(=O)/C=C/c2ccc(OC)c(Cn3nnc4ccccc43)c2)cc1 | ? | / | 16µM* | ? | i
COc1cccc(NC(=O)Cn2c(=O)n(-c3cc(OC)c(OC)c(OC)c3)c(=O)c3ccccc32)c1 | ? | -9% | 3% | i | i
Cc1ccc(Nc2nc(N)nc(-c3oc4ccccc4c3C)n2)cc1 | ? | ? | ? | ? | 0.18µM*
CCOc1ccccc1NC(=O)Cn1nnc(C(=O)NCc2ccc3c(c2)OCO3)c1N | ? | ? | 4.6µM* | ? | 9.2µM*
CCOc1ccc(/C=N/NC(=O)c2cc(-c3ccco3)nc3ccccc23)cc1 | 9% | ? | 4.1µM* | i | i
CC1CCN(C(=O)CSc2nnc3c(n2)[nH]c2ccccc23)CC1 | -19% | -10% | 3% | 16µM* | ?
Cc1cc(=O)oc2cc(OCC(=O)N/N=C/c3ccccc3O)ccc12 | 2% | 2% | -14% | i | ?

Screening results deposited in PubChem by National Center for Advancing Translational Sciences (NCATS).
